# According to the OligoGym collection:
# Target: SKI
# Assay: pooled miR-30 sensor sort-seq; sequence = guide strand
# Details: shRNA
# Note: reference of the scale not given here.
row,Sequence,sensor-assay potency score (higher = more potent)
1,TTCTTCTCGTTCTCGGCGCGGA,-0.778
2,TTTGGCTTCCTTGGTGTCCAGG,-1.03
3,TACACTTGCCGAAGCACTCGTG,-0.466
4,TCACTCGCTGACACTGCGGGGG,-0.224
5,TTTCTCCTTCACGTCGTCCAGG,-1.07
6,TACGGTCTCGCAGCGCTCGGTG,-1.18
7,TAGGAGTAGAAGCTGTCTCGGA,0.278
8,TAGATGTGGAGCTCGTCGCACA,-1.04
9,TCTCACTCGCTGACACTGCGGG,-0.587
10,TGGAGCTCGTCGCACACCGCGT,-1.77
11,TTACACTTGCCGAAGCACTCGT,0.441
12,TTGGTGATGAGCCCGCACGAGG,-1.78

# Target: SLAIN1
# Assay: as above
# Details: shRNA
row,Sequence,sensor-assay potency score (higher = more potent)
1,TTTATTGCCAACGAAGGTCTTG,0.0936
2,TGAAGTAGAAGCATAATCTTGC,0.776
3,TTGAGGTGAATAATACTGTTGC,-0.0982
4,TTCTTGAAATTCCATTTCCAGC,-1.69
5,TACATGTCCCTTTTTTTCCTGA,-0.235
6,TTGCCTGAGACTTTCTTCTTGC,0.429
7,TTGAGTCAAAACTCTGACTATT,-1.16
8,TTCTTCTTGCAGACGAGCCATG,-1.37
9,TATATTAAAACACAAAAGGGAA,-0.738
10,TATGTCTTGATACAGATGCTGA,-0.777
11,TATTTGAAGGAAAATACTGGGA,0.189
12,TTCTTCGGAGCTTATCTCCATT,-0.767

# Target: SLC10A3
# Assay: as above
# Details: shRNA
row,Sequence,sensor-assay potency score (higher = more potent)
1,TAGTGCATGAGAACTTTGGTGG,0.0901
2,TTGATGCAGAAGTCTCTCCGCT,-0.433
3,TTCAGCAGGTGAGACCTTGATG,-1.03
4,TAGAGGATTGGGTTTTCCGAGA,-0.917
5,TCAAACTCCATCACAGAGCCAT,-0.169
6,TTTTCTGAGTGCATAGTGCATG,-0.554
7,TTAAGGGACCTGTGCCACCACC,-1.35
8,TCTTCAGCAGGTGAGACCTTGA,-0.622
9,TCTTGATGGTCAGCACCTCTGT,-1.25
10,TCTCCAATGCTCAAGTAGCGGC,-0.783
11,AAAGATAAGAGGCAGGAGCAGG,-0.888
12,TTGGGTTTTCCGAGAAGTGGGC,0.0759

# Target: SLC10A7
# Assay: as above
# Details: shRNA
row,Sequence,sensor-assay potency score (higher = more potent)
1,TATAGATACAACATTTACTTGC,0.105
2,TAAAAGCATAAAACTCAGCTGG,-0.225
3,ATCATGAGGAGTACACTGCTGC,-0.556
4,TACATCATTATAAACTCTGTAA,-0.408
